PubChem BioAssay (NCI)
This is part of a sample that, as a whole, favours compounds with a hit. Of some 83,000 tested, about 20% had one in any assay.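 Method: cells in 96-well plates; compound added at one concentration; 48 h incubation; percent growth measured; values under 10 scored active.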 Calls of active or inactive are those of the source.

The compounds below were run on OVCAR-3 ovarian (assay: NCI-60 one-dose screen, 48 h (100 = growth as untreated, 0 = no growth, -100 = all killed)). Conditions: 10 µM unless noted.
Procedure: Growth inhibition of the OVCAR-3 human tumor cell line is measured as a screen for anti-cancer activity. Cells are grown in 96 well plates and exposed to the test compound for 48 hours. Compounds are tested at a single concentration, which is 10^-5 M for most compounds. The reported endpoint is percent growth (GI% or GIPRCNT), where numbers from 0 - 100% represent growth inhibition, and numbers from -100% - 0 represent cell death. For example, a value of 40 represents 60% growth inhibition. A value of 0 means no net growth occurred over the course of the experiment. A value of -40 indicates 40% of cells at the beginning of the experiment died by the end of the experiment. A value of -100 means all cells are dead at the end of the experiment.
NCI-60 Human Tumor Cell Lines Screen was performed using the standard one-dose NCI protocol, which is described in more detail at https://dtp.cancer.gov/discovery_development/nci-60/default.htm.
Compounds with GIPRCNT values below 10 were considered active. Activity score was based on GIPRCNT using the following formula: […]
Score is 0 for GIPRCNT values of 100 or above, 50 for GIPRCNT values of 0, and 100 for GIPRCNT values of -100.

Row | Structure (SMILES) | growth
1 | Cc1cc(N2CCCCC2)nc(N(CCNc2ccnc3cc(Cl)ccc23)Cc2ccccn2)n1 | 56.8% (inactive)
2 | O=c1ccn(C2OC(F)(CO)C(O)C2F)c(=O)[nH]1 (stereo not given) | 107% (inactive)
3 | COc1cc(C2CC(c3ccc(Nc4nc(Nc5ccc(F)cc5)nc(Nc5ccc(Cl)cc5)n4)cc3)=NN2C(C)=O)cc(OC)c1OC (stereo not given) | 82.7% (inactive)
4 | CCCCCCCCc1cc[n+](CC(=O)c2ccc(Br)cc2)cc1 | -44.1% (active)
5 | NC(N)=N/N=C(/c1ccccc1)c1ccc(N)cc1 | 112% (inactive)
6 | COc1cccc(/C=C2\COc3ccc(O)cc3C2=O)c1OC | 41.2% (inactive)
7 | C(=C\c1nc2ccccc2[nH]1)/c1nc2ccccc2[nH]1 | 109% (inactive)
8 | CC(C)(C)CC(C)(C)Nc1c(-c2ccc(-c3ccccc3)cc2)nc2cnccn12 | 90.2% (inactive)
9 | C=C1c2c(C)nn(-c3ccc(O)cc3)c2N(C)C23C[C@@H]1C1(C)c4c(C)nn(-c5ccc(O)cc5)c4N(C)C(C)(C[C@H]12)C3 (stereo not given in full) | 24.2% (inactive)
10 | Cc1[nH]c(-c2nc3ccccc3[nH]2)c(C)c1C(=O)N1CCc2sccc2C1 | 95% (inactive)
11 | CN(C)c1ccc(/C=N/NC(=O)COc2cc(=O)n(C)c3ccccc23)cc1 | 112% (inactive)
12 | NC(N)=N/N=C(/c1ccccc1)c1ccccc1F | -0.0856% (active)
13 | C[C@@H]1C(=O)N(C[C@@H](Cc2ccccc2)NC(=O)OCc2ccccc2)[C@]1(Cc1ccccc1)C(=O)OCc1ccccc1 | 43.3% (inactive)
14 | COc1ccc(Nc2ncc(Br)c(NCCCNC(=O)C3CCC3)n2)cc1 | 31.6% (inactive)
15 | CCCCCCCSc1ccc(C(=O)O)cc1 | 118% (inactive)
16 | COc1ccc(/C(C)=C(\c2ccc(Cl)cc2)c2ccc(OCCN3CCCCCC3)cc2)cc1F | 54.9% (inactive)
17 | C=C(C=O)C1CCC2(C(=O)O)CCC3(C)C(CCC4C5(C)CCC(O)C(C)(C)C5CCC43C)C12 (stereo not given) | -86.9% (active)
18 | CC[C@]1(O)C[C@H]2CN(CCc3c([nH]c4ccccc34)[C@@](C(=O)OC)(c3cc4c(cc3OC)N(C=O)[C@H]3[C@@](O)(C(=O)OC)[C@H](OC(C)=O)[C@]5(CC)C=CCN6CC[C@]43[C@@H]65)C2)C1 | -41.4% (active)
19 | O=C(CCl)N1c2cccc3cccc(c23)N(C(=O)CCl)C1c1cn(-c2ccccc2)nc1-c1cccc([N+](=O)[O-])c1 | 61.6% (inactive)
20 | COc1ccc(/C(C)=C(\c2ccc(Cl)cc2)c2ccc(OCCN(C)C)cc2)cc1F | 64.7% (inactive)

Row | Structure (SMILES) | growth
21 | COc1ccc(-c2nnc(-c3ccc4c(c3)nc(-c3ccccc3)n4C3CCCCC3)o2)cc1 | 43% (inactive)
22 | Cc1nc2ccc(C(=O)NCc3cc(C(=O)O)c(C)o3)cc2nc1C | 101% (inactive)
23 | CCOC(=O)C(O)C(O)(c1ccccc1)c1ccccc1 (stereo not given) | 108% (inactive)
24 | N=c1ccn2c(n1)OC1C(O)C(CO)OC12 (stereo not given) | 67.1% (inactive)
25 | CSc1ccc(Cl)c(C(=O)Nc2sccc2C(N)=O)c1 | 100% (inactive)
26 | CS(=O)(=O)c1ccc(-c2nc3cc(Cl)ccc3n2CC(=O)NO)cc1 | 96.1% (inactive)
27 | CC(=[N-])N1CCC[C@@H](Nc2c3ccccc3nc3ccccc23)C1.[Cl][Pt].[NH-]CCC[NH-] | 3.95% (active)
28 | NC(=S)N/N=C/C(=O)O | 26.1% (inactive)
29 | NC(=O)c1c(NC(=O)c2ccccn2)sc2c1CCC(=O)C2 | 7.94% (active)
30 | N[C@H]1CCC[C@@H]1NCCCCN1C(=O)c2cccc3cccc(c23)C1=O | 61.3% (inactive)
31 | C#CC[C@H](N)C(=O)O | 111% [20 µM] (inactive)
32 | CC(C)c1ccc(NC(=O)Cc2ccc(Nc3ncnc4cc(-c5cnn(CCN(C)C)c5)ccc34)cc2)cc1 | -89.6% [30 µM] (active)
33 | COc1cc(C(=O)/C=C/c2c(C(F)(F)F)nc3ccccn23)cc(OC)c1OC | -57.3% (active)
34 | COc1cc2oc(-c3cccc(C(=O)Nc4ccc(C#N)cc4)c3)cc(=O)c2c(O)c1OC | 51.3% (inactive)
35 | COc1ccc(N(C)c2nc(Cl)nc3cnn(C)c23)cc1 | 4.74% (active)
36 | CNC(=O)c1cc(Oc2ccc3nc(NC(=O)Nc4cc(C(F)(F)F)cc(C(F)(F)F)c4)sc3c2)ccn1 | -76.5% (active)
37 | CS(=O)(=O)c1ccc(-c2[nH]c3ccc(F)cc3c2/C=N/O)cc1 | 99.8% (inactive)
38 | Cc1nc2ccccc2c(/C=C/c2ccc(Cl)cc2)c1C(=O)/C=C/c1ccc(Cl)cc1 | -70.6% (active)
39 | COc1ccc(-c2cc(-c3ccc(Nc4nc(Nc5ccccc5)nc(Nc5ccc(Cl)cc5)n4)cc3)nc(N)n2)cc1 | 52.6% (inactive)
40 | C=CCO[C@H]1CO[C@H]2[C@@H]1OC[C@@H]2Oc1ccc(Nc2ccnc(Nc3ccc(O[C@H]4CO[C@H]5[C@@H]4OC[C@@H]5OCC=C)c(Cl)c3)n2)cc1Cl | -85.5% (active)
